Screens as filed in PubChem BioAssay.
An excerpt weighted towards active compounds, which were near 6.7% of everything screened.
Pf_Dd2_inh: P. falciparum Dd2 growth inhibitors, primary screen, SYBR Green fluorescence, single dose replicates | 72 h; hits give low values | activity change, % at 10 µM | 2.3% of 94,000 active | AID 1159554, 2015; in the data active means activity change below about -80%
T_cruzi_growth-1: T. cruzi intracellular proliferation inhibitors, primary screen, cell-based, beta-gal Tulahuen parasites, NIH3T3 host, luminescence; T. cruzi beta-gal in NIH3T3, GalScreen luminescence, 90 h; inhibition, % at 8.34 µM; 5.9% of 77,000 active;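 active means mean inhibition above about 93%, with at least 55% of replicates each passing it, limit read from the data, passing the limit was not always enough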
C_diff_growth: C. difficile growth inhibitors, primary screen, HTS; Clostridium difficile clinical isolate growth, OD600, 24 h; hits give low values; 0.25% of 86,000 active; growth activity, negative = inhibition, % at 16 µg/mL (by protocol);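 active means mean growth activity at or below -80% and every replicate also at or below -80%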;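 further: 0% = DMSO wells and -100% = levofloxacin 16 µg/mL wells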
T_cruzi_growth-2: T. cruzi intracellular proliferation inhibitors, confirmation, cell-based, NIH3T3 host, beta-gal parasite, luminescence, cherry-pick. T. cruzi beta-gal in NIH3T3, GalScreen luminescence, 90 h. 72% of 5,600 active. shares compounds with T_cruzi_growth-1. inhibition, % at 8.35 µM;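 active means mean replicate inhibition above about 95% and at least 55% of replicates individually reaching it, limit read from the data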
T_cruzi_growth-3: inhibitors of intracellular T. cruzi replication, confirmation, NIH3T3 host cells, beta-gal parasites, cherry-pick, set 2; shares compounds with T_cruzi_growth-1; 21% of 5,600 active; T. cruzi beta-gal in NIH3T3, GalScreen luminescence, 90 h; AID 651740, 2012; inhibition, % at 2.09 µM;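 active means mean inhibition above about 95%, with at least 55% of replicates also reaching it, limit read from the data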;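 further: plate controls were neutral control median for no effect and positive control median for full effect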
NIH3T3_tox: cytotoxicity in mouse NIH/3T3 fibroblasts, confirmation, cytotoxicity control for T. cruzi proliferation inhibitor project, cell-based, cherry-pick, single point; shares compounds with T_cruzi_growth-1; NIH/3T3 viability, CellTiter-Glo ATP luminescence, 90 h; cytotoxicity (signal decrease), % at 8.35 µM; 14% of 5,600 active;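 active means mean signal decrease across replicates above about 35% based on untreated-well scatter, with enough replicates individually passing, limit read from the data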;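 further: 0% = median of neutral control wells and 100% = median of positive control wells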
NIH3T3_tox_2: NIH/3T3 fibroblast cytotoxicity, confirmation, cytotoxicity control, cell-based, cherry-pick, single point, set 2 | shares compounds with T_cruzi_growth-1 | NIH/3T3 viability, CellTiter-Glo ATP luminescence, 90 h | inhibition, % at 24.9 µM | 56% of 5,600 active;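 active means mean loss of cell viability signal at or above a set limit, and enough replicates individually reaching it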;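 further: 0% = median of neutral control wells and 100% = median of positive control wells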
* hit, by the source's call; u = inconclusive; x = not tested or not shown.

SMILES Pf_Dd2_inh T_cruzi_growth-1 C_diff_growth T_cruzi_growth-2 T_cruzi_growth-3 NIH3T3_tox NIH3T3_tox_2
C[C@@H]1CN([C@@H](C)CO)C(=O)c2cc(NC(=O)Nc3ccccc3)ccc2O[C@@H](C)CCCCO[C@H]1CN(C)C(=O)Nc1cccc2ccccc12 -37 31 -2 x x x x
C[C@@H]1CN([C@@H](C)CO)C(=O)Cc2cc(NS(=O)(=O)c3cccs3)ccc2O[C@H]1CN(C)Cc1ccncc1 -33 -3 -5 x x x x
COc1ccc(NC(=O)N(C)C[C@H]2OCCCC[C@@H](C)Oc3ccc(NC(=O)Nc4ccc(F)cc4)cc3C(=O)N([C@H](C)CO)C[C@H]2C)cc1 u 100* 2 112* 40 -2 -5
COc1ccc(S(=O)(=O)N(C)C[C@H]2OCCCC[C@@H](C)Oc3ccc(NC(=O)C4CCCCC4)cc3C(=O)N([C@H](C)CO)C[C@@H]2C)cc1 -44 37 2 x x x x
CN(C)C(=O)C[C@@H]1C[C@H]2c3cc(NC(=O)Nc4ccc(C(F)(F)F)cc4)ccc3O[C@H]2[C@@H](CO)O1 9 -34 1 x x x x
CN(C)C(=O)c1cccc(-c2ccc([C@@H]3[C@H]4CN(C(=O)C5CCCCC5)CC(=O)N4[C@H]3CO)cc2)c1 -26 x -8 x x x x
C[C@@H]1CCCCO[C@H](CN(C)S(=O)(=O)c2ccc(Cl)cc2)[C@@H](C)CN([C@@H](C)CO)C(=O)c2cc(NC(=O)Nc3ccc(F)cc3)ccc2O1 -80 88 -5 x x x x
CC(C)CC#Cc1ccc2c(c1)O[C@H](CN(C)C(=O)c1cnccn1)[C@H](C)CN([C@@H](C)CO)S2(=O)=O 14 x -4 x x x x
C[C@H](CO)N1C[C@H](C)[C@@H](CN(C)C(=O)C2CCC2)Oc2cc(C#Cc3ccncc3)ccc2S1(=O)=O -13 -76 2 x x x x
C[C@@H]1CN([C@H](C)CO)S(=O)(=O)c2ccc(C#CC3CCCC3)cc2O[C@@H]1CN(C)Cc1cncnc1 9 x x x x x x
Cc1noc(C)c1NC(=O)N(C)C[C@@H]1Oc2ccc(N(C)C)cc2C(=O)N([C@H](C)CO)C[C@H]1C -28 106* 3 -94 3 -18 10
C[C@@H]1CCCCO[C@@H](CN(C)Cc2ccc(C(=O)O)cc2)[C@H](C)CN([C@@H](C)CO)C(=O)c2cc(N(C)C)ccc2O1 24 29 1 x x x x
CCCN(C)C[C@H]1Oc2cc(-c3ccccc3F)ccc2S(=O)(=O)N([C@H](C)CO)C[C@H]1C -49 58 4 x x x x
C[C@@H]1CCCCO[C@@H](CN(C)Cc2ccc(C(F)(F)F)cc2)[C@@H](C)CN([C@H](C)CO)C(=O)c2cc(NC(=O)Nc3cccc4ccccc34)ccc2O1 31 102* 6 104* 32 10 10
C[C@@H]1CN([C@H](C)CO)C(=O)c2cc(NC(=O)Nc3ccccc3)ccc2O[C@@H](C)CCCCO[C@H]1CN(C)Cc1ccccc1 -75 x x x x x x
C[C@H](CO)N1C[C@H](C)[C@@H](CN(C)C(=O)Cc2ccncc2)Oc2cc(C#CC3CCCC3)ccc2S1(=O)=O -85* 122* 2 108* 87 1 u
CC(C)CC#Cc1ccc2c(c1)O[C@H](CN(C)Cc1ccncc1)[C@@H](C)CN([C@H](C)CO)S2(=O)=O -77 122* 11 104* 104* 30 105*
C[C@@H]1CCCCO[C@H](CN(C)S(=O)(=O)c2cn(C)cn2)[C@@H](C)CN([C@@H](C)CO)C(=O)c2cc(NC(=O)C3CCCCC3)ccc2O1 -6 -8 3 x x x x
